In PubChem BioAssay (NCATS):
Results filed as inconclusive are left out. Where a call stands in place of a potency, no number is given. Active and inactive are the calls of the source. Unless noted, the call rests on the fitted dose curve; in most records, active means well fitted curve in the direction sought with a large enough effect; inconclusive means small, poorly fitted or top-dose-only effect, or another doubt; inactive means no such curve, though single readings can be large; an effect the other way counts as inactive or inconclusive.

Tests used:
[1] = Confirmation and Secondary Assay for Modulators of Hemoglobin Beta Chain Splicing at IVS2 654 locus (AID 910);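 further: HeLa cells stably carrying EGFP split by mutant beta-globin IVS2-654 intron; per-well total GFP intensity by laser scanning cytometry after 2-day treatment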
Summary of the method: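 Readout: per-well total peak green fluorescence (488 nm ex, 500–520 nm em) from objects 5–250 µm, reflecting correct splicing of an EGFP-654 reporter. Compounds were applied for 2 days at 37 °C to overnight-plated HeLa EGFP-654 cells; controls were DMSO and 500 nM IVS2-654 PNA.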

[2] = biological target: ATP-dependent DNA helicase Q1 (Homo sapiens) (UniProt P46063); experiment: qHTS Validation Assay for Inhibitors of RecQ-Like Dna Helicase 1 (RECQ1) (AID 2353)
Summary of the method: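 50 nM RECQ1T1 preincubated 15 min with compound in Tris pH 8.0 buffer with MgCl2, DTT, Tween-20 and 2.5 ug/ml poly(dI-dC); started with 200 nM TAMRA/BHQ-2 forked duplex and 2 mM ATP. Unwinding read as fluorescence (525/598 nm), two reads 2 h apart.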

[3] = biological target: M-phase phosphoprotein 8 (Homo sapiens) (UniProt Q99549); experiment: qHTS Validation Assay for Inhibitors for MPP8 Chromodomain Interactions with Methylated Histone Tails (AID 488949);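 further: AlphaScreen signal from MPP8 chromodomain bound to biotinylated H3K9me3 peptide; top concentration of the series differs between compounds; nearly all actives have a fitted effect of over 55% in size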
M-phase phosphoprotein 8 (Homo sapiens), sequence (Q99549 whole entry, looked up): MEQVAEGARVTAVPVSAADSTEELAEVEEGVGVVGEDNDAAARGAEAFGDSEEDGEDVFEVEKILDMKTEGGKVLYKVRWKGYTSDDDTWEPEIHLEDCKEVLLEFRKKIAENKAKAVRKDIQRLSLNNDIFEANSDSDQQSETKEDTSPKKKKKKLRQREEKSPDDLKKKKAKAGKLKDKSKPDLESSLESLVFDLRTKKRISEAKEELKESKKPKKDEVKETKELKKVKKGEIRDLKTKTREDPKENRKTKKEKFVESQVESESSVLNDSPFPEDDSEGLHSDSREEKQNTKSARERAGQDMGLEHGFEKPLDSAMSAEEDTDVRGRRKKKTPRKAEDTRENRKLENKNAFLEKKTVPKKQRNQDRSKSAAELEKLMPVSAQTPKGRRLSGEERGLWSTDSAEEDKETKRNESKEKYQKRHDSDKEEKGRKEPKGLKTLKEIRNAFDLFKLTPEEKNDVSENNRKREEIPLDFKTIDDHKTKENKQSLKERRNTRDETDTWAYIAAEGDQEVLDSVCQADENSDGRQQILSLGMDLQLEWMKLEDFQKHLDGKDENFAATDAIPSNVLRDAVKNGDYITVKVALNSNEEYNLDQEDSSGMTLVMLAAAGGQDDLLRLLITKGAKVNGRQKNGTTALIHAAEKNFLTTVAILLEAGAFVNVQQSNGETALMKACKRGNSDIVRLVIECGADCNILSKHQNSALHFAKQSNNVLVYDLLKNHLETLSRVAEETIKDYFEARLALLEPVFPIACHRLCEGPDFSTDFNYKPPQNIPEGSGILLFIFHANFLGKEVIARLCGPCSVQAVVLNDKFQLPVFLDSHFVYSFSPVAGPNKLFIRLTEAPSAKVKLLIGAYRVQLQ
Summary of the method: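 AlphaScreen proximity signal from streptavidin donor and Ni-chelate acceptor beads (10 ug/mL each) reported binding of MPP8 to trimethyl-K9 H3(1-18) peptide, both at 50 nM. The complex formed 30 min before a 30 min compound exposure at room temperature, in PBS pH 7.4.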

[4] = biological target: Methanococcus maripaludis chaperonin (MmCpn) (UniProt Q6LX38); experiment: High-Throughput Screening for Modulators of Cytosolic Chaperonin Activity: MmCpn Primary Screen (AID 488978);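 further: 50 nM MmCpn enzyme hydrolysing 30 µM ATP at 37 °C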
Methanococcus maripaludis chaperonin (MmCpn), sequence (Q6LX38 1-543): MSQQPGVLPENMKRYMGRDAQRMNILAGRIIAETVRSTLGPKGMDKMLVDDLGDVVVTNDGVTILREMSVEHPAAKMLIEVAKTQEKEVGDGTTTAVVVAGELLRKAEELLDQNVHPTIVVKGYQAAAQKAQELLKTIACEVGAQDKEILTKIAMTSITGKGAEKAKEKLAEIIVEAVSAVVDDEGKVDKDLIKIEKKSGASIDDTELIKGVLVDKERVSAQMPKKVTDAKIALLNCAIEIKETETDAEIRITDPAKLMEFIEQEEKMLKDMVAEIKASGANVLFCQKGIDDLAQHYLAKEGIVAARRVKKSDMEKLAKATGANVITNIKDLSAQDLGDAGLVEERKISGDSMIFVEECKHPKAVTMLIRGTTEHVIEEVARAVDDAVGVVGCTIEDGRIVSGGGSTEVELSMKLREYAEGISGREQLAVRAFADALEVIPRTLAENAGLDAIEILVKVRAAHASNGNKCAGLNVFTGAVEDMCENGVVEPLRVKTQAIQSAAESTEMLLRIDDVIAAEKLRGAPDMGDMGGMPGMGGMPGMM
Summary of the method: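 ATPase activity of 50 nM MmCpn was assayed with 30 uM ATP, 10 minutes at 37C, after a 5 min compound preincubation at room temperature. ADP production was read as HTRF emission at 590 and 665 nm.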

[5] = biological target: T1, Hexokinase-4 (Homo sapiens) + Glucokinase regulatory protein (Homo sapiens) (UniProt P35557+Q14397); experiment: qHTS assay for inhibitors of recombinant human GCK-GKRP interaction: Diaphorase-coupled assay (AID 743205)
T1 sequence (P35557 whole entry, looked up): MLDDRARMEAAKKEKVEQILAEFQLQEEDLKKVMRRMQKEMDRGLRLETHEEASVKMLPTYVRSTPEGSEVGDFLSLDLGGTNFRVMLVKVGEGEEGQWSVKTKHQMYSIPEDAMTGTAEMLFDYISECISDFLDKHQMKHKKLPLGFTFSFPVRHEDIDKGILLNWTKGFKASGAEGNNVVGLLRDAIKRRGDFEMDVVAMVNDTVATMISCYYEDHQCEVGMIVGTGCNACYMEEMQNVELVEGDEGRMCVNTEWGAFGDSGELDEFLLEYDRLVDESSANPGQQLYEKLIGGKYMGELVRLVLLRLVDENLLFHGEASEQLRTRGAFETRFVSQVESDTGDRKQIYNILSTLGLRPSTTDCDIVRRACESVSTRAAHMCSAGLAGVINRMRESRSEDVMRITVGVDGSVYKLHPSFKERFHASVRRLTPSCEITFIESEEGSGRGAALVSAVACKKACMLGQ
T1 sequence (Q14397 whole entry, looked up): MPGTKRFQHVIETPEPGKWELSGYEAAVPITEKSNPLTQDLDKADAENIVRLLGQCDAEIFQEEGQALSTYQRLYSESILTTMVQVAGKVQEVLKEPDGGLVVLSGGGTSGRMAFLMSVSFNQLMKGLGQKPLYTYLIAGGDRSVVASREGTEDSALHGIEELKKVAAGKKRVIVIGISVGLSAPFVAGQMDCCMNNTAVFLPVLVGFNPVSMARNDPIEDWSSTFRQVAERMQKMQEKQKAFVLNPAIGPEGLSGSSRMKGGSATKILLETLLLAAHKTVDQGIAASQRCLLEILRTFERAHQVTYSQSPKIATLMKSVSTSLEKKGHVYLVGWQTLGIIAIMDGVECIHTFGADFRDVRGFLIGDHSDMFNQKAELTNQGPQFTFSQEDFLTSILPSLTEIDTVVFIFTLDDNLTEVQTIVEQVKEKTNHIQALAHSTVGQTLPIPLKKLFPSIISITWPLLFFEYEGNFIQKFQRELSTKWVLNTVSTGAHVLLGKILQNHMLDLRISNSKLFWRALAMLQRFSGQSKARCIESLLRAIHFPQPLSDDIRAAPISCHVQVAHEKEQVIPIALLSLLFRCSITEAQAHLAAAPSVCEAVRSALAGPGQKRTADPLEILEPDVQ
Summary of the method: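 A kinetic fluorescence read (Ex 525/Em 590 nm, every minute for 30 minutes) tracked resorufin from a G6PDH-diaphorase coupled GCK reaction. It contained 10 nM GST-GCK, 10 nM FLAG-GKRP, 5 mM glucose, 0.4 mM ATP in Hepes pH 7.6. Normalized to with/without-enzyme DMSO controls.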

[6] = biological target: T1, Hexokinase-4 (Homo sapiens) + Glucokinase regulatory protein (Homo sapiens); experiment: qHTS assay for inhibitors of recombinant human GCK-GKRP interaction: ADP-Glo assay (AID 743206)
Summary of the method: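 GST-GCK and FLAG-GKRP (15 nM each in the dispensed mix, with 2 uM S6P) react with 0.4 mM ATP and 5 mM glucose (final) in Hepes pH 7.6 for 60 min at room temperature. ADP is measured by ADP-Glo luminescence.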

[7] = biological target: T1, Hexokinase-4 (Homo sapiens) + Glucokinase regulatory protein (Homo sapiens); experiment: qHTS assay for inhibitors of recombinant human GCK-GKRP interaction: HTRF assay (AID 743207)
Summary of the method: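 After 60 min equilibration at room temperature with anti-FLAG XL665 and anti-GST antibodies, FRET ratio (665/615 nm, excitation 320 nm) was read. Proteins: GST-GCK and FLAG-GKRP, each 5 nM, plus 2 uM S6P, pH 7.1 buffer; GCK-free wells define minimum signal.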

[8] = biological target: Parathyroid hormone/parathyroid hormone-related peptide receptor (Homo sapiens) (UniProt Q03431); experiment: qHTS for PTHR1 Agonists: Optimization Screen against the NCGC LOPAC library (AID 1347079);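 further: GloSensor cAMP luminescence in HEK-293 GP2 cells expressing human PTHR1 with IBMX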
Parathyroid hormone/parathyroid hormone-related peptide receptor (Homo sapiens), sequence (Q03431 whole entry, looked up): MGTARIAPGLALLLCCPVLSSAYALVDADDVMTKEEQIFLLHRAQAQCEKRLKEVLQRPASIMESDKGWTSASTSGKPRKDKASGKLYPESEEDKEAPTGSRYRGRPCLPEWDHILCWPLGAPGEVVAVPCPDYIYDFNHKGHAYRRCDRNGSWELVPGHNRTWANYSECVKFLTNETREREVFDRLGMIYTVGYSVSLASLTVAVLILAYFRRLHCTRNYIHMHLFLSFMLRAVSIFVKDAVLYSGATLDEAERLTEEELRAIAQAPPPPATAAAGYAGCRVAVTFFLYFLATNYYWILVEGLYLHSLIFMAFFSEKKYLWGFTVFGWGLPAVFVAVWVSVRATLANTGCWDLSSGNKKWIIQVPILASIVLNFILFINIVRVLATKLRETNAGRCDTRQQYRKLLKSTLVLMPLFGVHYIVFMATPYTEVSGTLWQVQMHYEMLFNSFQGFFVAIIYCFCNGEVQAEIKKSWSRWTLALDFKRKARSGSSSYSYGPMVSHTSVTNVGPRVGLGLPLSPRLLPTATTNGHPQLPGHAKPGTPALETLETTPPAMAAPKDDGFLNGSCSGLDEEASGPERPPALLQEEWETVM
Summary of the method: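 Agonist readout: GloSensor cAMP luminescence, read after 15 min at room temperature. HEK-293-derived GP2 line carries PTHR1; compounds tested as a titration for 1 hr at 37C in presence of IBMX. M-PTH (1-15) served as control.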

[9] = biological target: N-terminal Xaa-Pro-Lys N-methyltransferase 1 (Homo sapiens) (UniProt Q9BV86); experiment: qHTS Assay for Inhibitors of N-terminal methyltransferase 1 (NTMT1): LOPAC validation of the NTMT1 SAHH-coupled ThioGlo3 Assay (AID 1347143);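 further: SAH from peptide methylation measured as thiol fluorescence via SAHH coupling and ThioGlo3; nearly all actives have a fitted effect of over 70% in size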
Summary of the method: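 Inhibition of NTMT1 methylation of peptide SPKRIA is followed by converting SAH with SAHH and labelling the released thiol with ThioGlo3. Plates are read at 340/450nm before and 30 min after reagent addition, both at room temperature.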

[10] = system: Zika virus NS2B-NS3 protease (unlinked); experiment: Optimization of GU AMC qHTS for Zika virus inhibitors: Unlinked NS2B-NS3 protease assay (AID 1347151); further: series mostly up to about 52 µM; nearly all actives have a fitted effect of over 80% in size
Summary of the method: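 Fluorescence gain (340/450 nm) over 15 min at room temperature, ~20% conversion, gave percent inhibition fitted to a 4-parameter Hill equation; enzyme was unlinked NS2B-NS3 (25 nM final), pH 8.0 Tris buffer.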

[11] = system: Zika virus NS2B-NS3 protease; experiment: Primary screen GU AMC qHTS for Zika virus inhibitors (AID 1347154); further: nearly all actives have a fitted effect of over 70% in size
Summary of the method: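 Fluorogenic AMC-substrate cleavage by noncovalent NS2B-NS3 protease complex (25 nM, pH 8.0 Tris buffer with Tween 20) followed for 15 minutes at room temperature (~20% conversion). Percent inhibition from ex340/em450 signal change, fitted by 4-parameter Hill equation.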

[12] = system: Zika virus NS2B-NS3 protease (unlinked complex); experiment: Primary screen GU Rhodamine qHTS for Zika virus inhibitors: Unlinked NS2B-NS3 protease assay (AID 1347159); further: nearly all actives have a fitted effect of over 60% in size
Summary of the method: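 Noncovalent NS2B hydrophilic domain/NS3 protease complex (25 nM final) in 10 mM Tris-HCl pH 8.0, 0.01% Tween 20, preincubated 15 min with compounds (up to 114 microM), then 1.5 microM Rhodamine110 substrate. Fluorescence change over 15 min fitted to 4-parameter Hill.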

[13] = system: Zika virus NS2B-NS3 protease (linked construct); experiment: Primary screen NINDS Rhodamine qHTS for Zika virus inhibitors (AID 1347160); further: nearly all actives have a fitted effect of over 55% in size
Summary of the method: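 Purified NS2B-NS3 protease with the NS2B hydrophilic domain joined by a flexible linker (25 nM) in 10 mM Tris-HCl pH 8.0, 0.01% Tween 20, preincubated 15 min at RT with compound; Rhodamine110 peptide substrate 1.5 µM; fluorescence change over 15 min; 4-parameter Hill fit.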

[14] = biological target: Lysine-specific demethylase 5B (Homo sapiens) (UniProt Q9UGL1); experiment: Optimization screen for KDM5B Histone Demethylases FDH coupled qHTS against the LOPAC library (AID 1347166)
Lysine-specific demethylase 5B (Homo sapiens), sequence (Q9UGL1 whole entry, looked up): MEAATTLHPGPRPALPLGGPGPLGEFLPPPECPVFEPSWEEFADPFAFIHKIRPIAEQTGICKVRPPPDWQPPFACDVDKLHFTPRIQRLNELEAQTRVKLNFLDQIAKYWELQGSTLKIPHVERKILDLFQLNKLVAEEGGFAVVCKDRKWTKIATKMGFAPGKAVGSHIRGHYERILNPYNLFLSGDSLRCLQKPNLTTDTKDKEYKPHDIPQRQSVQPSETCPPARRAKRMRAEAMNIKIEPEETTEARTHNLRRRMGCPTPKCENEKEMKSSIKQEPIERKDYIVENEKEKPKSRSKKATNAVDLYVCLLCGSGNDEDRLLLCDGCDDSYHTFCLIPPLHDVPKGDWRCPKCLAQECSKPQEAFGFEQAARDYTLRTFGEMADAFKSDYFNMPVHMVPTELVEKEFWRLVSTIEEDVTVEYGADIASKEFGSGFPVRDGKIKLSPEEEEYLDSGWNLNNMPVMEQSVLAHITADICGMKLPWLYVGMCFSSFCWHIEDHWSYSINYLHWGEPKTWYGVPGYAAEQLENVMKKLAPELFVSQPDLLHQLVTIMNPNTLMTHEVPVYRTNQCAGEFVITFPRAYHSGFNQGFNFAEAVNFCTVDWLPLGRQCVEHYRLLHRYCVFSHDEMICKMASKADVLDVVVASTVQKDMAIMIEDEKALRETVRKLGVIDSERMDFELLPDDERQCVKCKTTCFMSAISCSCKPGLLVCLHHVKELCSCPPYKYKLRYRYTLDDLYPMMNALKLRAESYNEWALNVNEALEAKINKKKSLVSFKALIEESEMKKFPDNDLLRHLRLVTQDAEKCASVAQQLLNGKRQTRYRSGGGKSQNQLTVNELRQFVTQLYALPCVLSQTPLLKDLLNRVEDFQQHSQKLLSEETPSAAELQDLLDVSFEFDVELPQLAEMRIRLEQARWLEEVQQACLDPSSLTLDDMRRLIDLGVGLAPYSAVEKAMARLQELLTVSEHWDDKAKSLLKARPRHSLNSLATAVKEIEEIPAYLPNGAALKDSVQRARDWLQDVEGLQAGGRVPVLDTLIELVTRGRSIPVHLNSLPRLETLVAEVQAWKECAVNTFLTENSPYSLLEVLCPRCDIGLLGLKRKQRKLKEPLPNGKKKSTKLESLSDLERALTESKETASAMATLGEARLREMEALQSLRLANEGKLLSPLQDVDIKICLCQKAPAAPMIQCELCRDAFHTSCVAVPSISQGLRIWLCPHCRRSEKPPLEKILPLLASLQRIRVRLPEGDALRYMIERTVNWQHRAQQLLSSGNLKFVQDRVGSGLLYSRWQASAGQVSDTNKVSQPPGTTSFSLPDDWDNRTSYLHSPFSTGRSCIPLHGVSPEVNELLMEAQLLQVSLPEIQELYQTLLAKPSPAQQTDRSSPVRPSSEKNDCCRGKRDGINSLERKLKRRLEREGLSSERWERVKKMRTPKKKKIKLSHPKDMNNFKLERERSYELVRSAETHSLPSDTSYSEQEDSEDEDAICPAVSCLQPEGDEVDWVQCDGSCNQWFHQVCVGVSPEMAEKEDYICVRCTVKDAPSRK
Summary of the method: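 KDM5BDeltaAP (200nM final) preincubated 10 min with compound, then 12.5uM H3K4Me3, 25uM a-ketoglutarate, ascorbate, Fe(II), NAD+ and FDH added; 50mM HEPES pH 7.5, 0.01% Tween-20. NADH fluorescence (340/450 nm) change over 30 min, room temperature.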

[15] = qHTS for inhibitors of adenylyl cyclases using a fission yeast platform: a pilot screen against the NCATS LOPAC library (AID 1347410)
Summary of the method: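 GFP from fbp1-GFP reporter, read by Acumen laser cytometry, indicates AC inhibition in fission yeast expressing AC9, GNAS and PDE4D2. Cells grown 18 h in the dark at 30C with compounds, final up to 57 uM.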

[16] = biological target: Single-stranded DNA cytosine deaminase (Homo sapiens) (UniProt Q9GZX7); experiment: Validation qHTS assay for inhibitors of Activation Induced Cytidine Deaminase (AID): AID signal (AID 1347429)
Summary of the method: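 Fluorescence at 540 nm excitation and 590 nm emission reports ssDNA cytosine deamination by AID, with UDG in the same well. Compound-treated reactions ran 4 hr at room temperature with DJC20/DJC23 substrate, followed by 30 min NaOH treatment.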

[17] = Primary qHTS for inhibitors of La Crosse Virus (LACV) - induced cell death in SH-SY5Y cells (AID 1508616);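 further: top concentration of the series differs between compounds; higher means more rescue of cells from virus-induced death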
Summary of the method: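 Protection against LACV-induced cell death is scored in SH-SY5Y cells exposed to compounds and virus (0.01 MOI) for 6 days. Data normalized to virus-infected DMSO wells and virus-free DMSO wells.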

[18] = biological target: Papain (Carica papaya) (UniProt P00784); experiment: Primary qHTS assay for inhibitors of the protease papain (AID 1645873);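 further: papain turnover of Z-FR-AMC read as the AMC fluorescence gain over 10 min; series mostly up to about 50 µM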
[19] = biological target: Rap guanine nucleotide exchange factor 4 (Homo sapiens) (UniProt Q8WZA2); experiment: Confirmatory qHTS for antagonist of cAMP-regulated guanine nucleotide exchange factor 4 (EPAC2) (AID 1645885); further: potency means the concentration at half of the fitted maximal effect; nearly all actives have a fitted effect of over 25% in size
[20] = biological target: Glutathione peroxidase 1 (Homo sapiens) (UniProt P07203); experiment: Primary qHTS Assay for Inhibitors of Recombinant Selenoprotein Glutathione Peroxidase 1 (GPX1) (AID 1845191); further: nearly all actives have a fitted effect of over 65% in size
Glutathione peroxidase 1 (Homo sapiens), sequence (P07203 whole entry, looked up): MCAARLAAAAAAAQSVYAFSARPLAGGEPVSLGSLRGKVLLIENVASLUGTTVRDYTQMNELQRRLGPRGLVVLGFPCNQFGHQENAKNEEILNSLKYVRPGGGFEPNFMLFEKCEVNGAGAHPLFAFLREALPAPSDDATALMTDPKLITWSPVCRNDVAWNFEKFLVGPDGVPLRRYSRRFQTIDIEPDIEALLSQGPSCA
Summary of the method: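 10 nM GPX1 + cpd, 30 min RT; start w/ 1 mM GSH, 0.5 mM cumene hydroperoxide, 0.5 mM NADPH, 100 nM GR, 0.01% BSA; buffer 50 mM Tris-HCl pH 7.5, 2 mM EDTA, 150 mM NaCl; Fl 340/450, 0 & 15 min.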

[21] = biological target: Phospholipid hydroperoxide glutathione peroxidase GPX4 (Homo sapiens) (UniProt P36969); experiment: Primary qHTS Assay for Inhibitors of Recombinant Selenoprotein Glutathione Peroxidase 4 (GPX4) (AID 1845192); conditions: outcome: dose series up to 50 µM unless noted; further: series mostly up to about 50 µM; nearly all actives have a fitted effect of over 65% in size
Phospholipid hydroperoxide glutathione peroxidase GPX4 (Homo sapiens), sequence (P36969 whole entry, looked up): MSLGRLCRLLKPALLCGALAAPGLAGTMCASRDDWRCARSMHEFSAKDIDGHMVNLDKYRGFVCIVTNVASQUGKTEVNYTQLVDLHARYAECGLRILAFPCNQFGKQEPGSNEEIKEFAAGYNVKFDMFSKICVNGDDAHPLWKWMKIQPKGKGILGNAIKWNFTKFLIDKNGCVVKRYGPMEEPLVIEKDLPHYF
Summary of the method: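 NADPH consumption, followed by fluorescence at 340/450 nm between 0 and 15 min, reports GPX4 activity via coupled glutathione reductase (100 nM). Enzyme 200 nM was pre-exposed to compound 30 min; 0.5 mM cumene hydroperoxide and 1 mM GSH served as substrates.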

[22] = biological target: Luciferin 4-monooxygenase (Photinus pyralis) (UniProt P08659); experiment: Primary firefly luciferase (FLuc) qHTS assay for identification of artifact compounds. (AID 1845220); further: nearly all actives have a fitted effect of over 60% in size
Summary of the method: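 Compounds sat 15 min at room temperature with 10 uM luciferin and 10 uM ATP (pH 7.6 Tris acetate). Firefly luciferase (10 nM final) was then added, and luminescence was read 5 min later. Data normalized to no-enzyme and DMSO controls were Hill-fitted.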

[23] = Primary fluorescence-based thiol-reactive (MSTI) qHTS assay for identification of artifact compounds. (AID 1845221);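 further: series mostly up to about 54 µM; thiol-reactive compounds lower the probe fluorescence signal; nearly all actives have a fitted effect of over 65% in size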
Summary of the method: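 First, 4 uM MSTI in 2% DMSO/PBS pH 7.4 was dispensed; next, compounds were added; then plates sat 1 h at room temperature without light. Finally, emission at 598 nm was recorded.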

[24] = Primary redox qHTS assay for identification of artifact compounds. (AID 1845223)
Summary of the method: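 Amplex Red (25 uM) and HRP (250 mU/mL) in HBSS, with compounds for 15 min, then 250 uM DTT for 30 min, room temperature, dark. Fluorescence 525/598 nm read; normalized to DMSO and 10 uM DA3003; Hill fit.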

[25] = qHTS drug screen for cell cycle checkpoint inhibitors in PARPi-resistant BRCA-mutant ovarian cancer cell lines. (AID 1963452; calls by dose curve); conditions: PEO1/OlaR viability, CellTiter-Glo luminescence, 96 h, stronger effect = lower value
Summary of the method: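 PEO1, PEO4 and PEO1/OlaR ovarian cancer cells, 600 per well, exposed 96 h at 37C to a dilution series. Viability read by CellTiter-Glo luminescence, normalized to DMSO and empty wells; activity summarized as Z-AUC.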

Structure (SMILES): C/C=C/CC(C)C(O)C1C(=O)NC(CC)C(=O)N(C)CC(=O)N(C)C(CC(C)C)C(=O)NC(C(C)C)C(=O)N(C)C(CC(C)C)C(=O)NC(C)C(=O)NC(C)C(=O)N(C)C(CC(C)C)C(=O)N(C)C(CC(C)C)C(=O)N(C)C(C(C)C)C(=O)N1C (configuration not stated)
- outcome [1]: inactive
- Potency [2]: inactive
- Potency [3]: inactive
- outcome [4]: inactive
- outcome [5]: inactive
- outcome [6]: inactive
- outcome [7]: inactive
- outcome [8]: inactive
- Potency [9]: inactive
- Potency [10]: inactive
- Potency [11]: inactive
- Potency [12]: inactive
- Potency [13]: inactive
- outcome [14]: inactive
- outcome [15]: inactive
- Potency [16]: inactive
- outcome [17]: inactive
- Potency [18]: inactive
- Potency [19]: 7.84 µM (active)
- Potency [20]: inactive
- Potency [21]: inactive
- Potency [22]: inactive
- Potency [23]: inactive
- Potency [24]: inactive
- Z-AUC [25]: -0.474 (inactive)
- Z-AUC ([25]; measured here: PEO1 parental Z-AUC): 0.643
- Z-AUC ([25]; measured here: PEO4 Z-AUC): 0.0499
